Measurements from PubChem BioAssay (NCI).
The panel holds about 83,000 compounds, 20% with a hit somewhere; the sample as a whole holds those more often.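 Interpretation: 100, growth as untreated; towards 0, rising growth inhibition; 0, no net growth; 0 to -100, cell death. Compounds scoring below 10 were considered active.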 Unmarked numbers belong to inactive results. Active and inactive are the calls of the source.

Columns and labels:
Assay in all cases: NCI-60 one-dose screen, 48 h (100 = growth as untreated, 0 = no growth, -100 = all killed)
Settings in all cases: 10 µM unless noted
[1] = system: DU-145 prostate
[2] = system: K-562 leukemia
[3] = system: MALME-3M melanoma
[4] = system: MDA-MB-231 breast
[5] = system: RXF 393 renal
[6] = system: SF-268 CNS
[7] = system: SF-295 CNS
[8] = system: SF-539 CNS
[9] = system: UACC-257 melanoma
[10] = system: M14 melanoma

| SMILES | growth [1] | growth [2] | growth [3] | growth [4] | growth [5] | growth [6] | growth [7] | growth [8] | growth [9] | growth [10] |
| --- | --- | --- | --- | --- | --- | --- | --- | --- | --- | --- |
| C/C(=N\N=C\c1cc([N+](=O)[O-])ccc1Cl)c1ccc2c(c1)Nc1ccccc1S2 | 84.2% | 57.1% | 74.2% | 49.9% | 62.8% | 80.4% | -28% (active) | 58.1% | 81.5% | 88.2% |
| NS(=O)(=O)c1ccc(N=Nc2c(O)n(CC(=O)Nc3ccccc3Cl)c3ccccc23)cc1 | 28.8% | 16.2% | 16% | 15.4% | 24.4% | 77.4% | 15.1% | -10% (active) | 53.2% | 23.8% |
| CCCCSc1nc(NCCc2c[nH]c3ccccc23)c(C#N)c(-c2ccccc2)n1 | 54% | 8.19% (active) | 86.9% | 18.3% | -8.31% (active) | 39.9% | 48.4% | 46.6% | 81.4% | 60.1% |
| COC(=O)C[C@](O)(CCCC(C)(C)O)C(=O)O[C@H]1C(OC)=C[C@@]23CCCN2CCc2cc4c(cc2[C@@H]13)OCO4 | -11.7% (active) | 4.68% (active) | -43.8% (active) | -20.4% (active) | -31.8% (active) | -6.53% (active) | -22.8% (active) | -50.8% (active) | -28.2% (active) | -71.4% (active) |
| CCOP(=O)(OCCCl)c1nc(-c2ccc(C)cc2)oc1NCc1ccccc1 (stereo not given) | 96% | 50.3% | 102% | 65.1% | 84.4% | 73.7% | 79.9% | 87.2% | 92.6% | 86.3% |
| COc1ccc2[nH]c(O)c(N=NC(=O)COc3ccc(NC(=O)Nc4ccccc4)cc3)c2c1 | 72.5% | 46.3% | 13.9% | 12.9% | 39% | 41.8% | 41.7% | -22.7% (active) | 63.9% | 41.7% |
| COc1cc(NC(=O)c2cccc(C3CCc4c(cc(OC)c(OC)c4OC)O3)c2)cc(OC)c1OC (stereo not given) | 11.6% | 15% | 21% | 28.3% | 47.4% | 73.1% | 8.61% (active) | -8.73% (active) | 33.7% | 22.2% |
| COc1ccc(-c2ccnc(SCc3cc4cc(OC)ccc4[nH]c3=O)n2)cc1 | 43.7% | 4.74% (active) | 36.7% | 22.7% | 7.02% (active) | 36.6% | 17.5% | 20.5% | 38% | 19.8% |
| CCN(CC)c1ccnc(CNCCSC(c2ccccc2)(c2ccccc2)c2ccc(C)cc2)c1 | -59.7% (active) | -45.1% (active) | -93.1% (active) | -97.7% (active) | -87.5% (active) | -55.8% (active) | -97% (active) | -97.5% (active) | -90.1% (active) | -87.2% (active) |
| COc1ccc(-c2nc3cc(C)ccc3n2CC(=O)N=Nc2c(O)[nH]c3ccc(Br)cc23)cc1 | 16.1% | 9.75% (active) | -59.4% (active) | -28.1% (active) | -52.7% (active) | 23% | -61.4% (active) | -67.1% (active) | 1.58% (active) | -58.2% (active) |
| CC(C)CSc1nc(NCCc2c[nH]c3ccccc23)c(C#N)c(-c2ccc(F)cc2)n1 | 58.6% | 18.9% | 73% | 40.8% | 26.1% | 51.9% | 46.7% | 47.9% | 81% | 62.7% |
| C=C1CCC2C3(C)COC(c4ccccc4)OC3CCC2(C)C1CC(Sc1ccccc1)C1=CCOC1=O (stereo not given) | 70.6% | 7.88% (active) | 92.8% | 62.5% | 72.7% | 83.3% | 62.7% | 17.7% | 63.8% | 53.7% |
| O=C(N=Nc1c(O)[nH]c2ccc([N+](=O)[O-])cc12)c1ccc2nc(-c3ccccc3)[nH]c2c1 | 57.9% | 48.1% | 30.7% | 59.5% | 74.6% | 53.3% | 102% | 6.74% (active) | 84.6% | 83.8% |
| Cc1cc2nc3c4ccccc4n(CCCN(C)C)c3nc2cc1C | 2.68% (active) | -4.14% (active) | -89.6% (active) | -23.4% (active) | -62.1% (active) | -38.6% (active) | -30.4% (active) | -69.4% (active) | -81.2% (active) | -74.4% (active) |
| Cc1occc1C(=O)NN1C(=O)/C(=C/C=C/c2ccc([N+](=O)[O-])o2)SC1=S | -57.7% (active) | 11.2% | -78.6% (active) | -89% (active) | -88.1% (active) | -64.3% (active) | 47% | -99.4% (active) | -44.5% (active) | -65.1% (active) |
| O=C(NN1C(=O)/C(=C/C=C/c2ccc([N+](=O)[O-])o2)SC1=S)c1ccc(Cl)cc1 | -100% (active) | 3.88% (active) | -96% (active) | -97.5% (active) | -92.1% (active) | -86.4% (active) | -91.9% (active) | -95.2% (active) | -93.3% (active) | -68.7% (active) |
| O=C(CN1C(=O)/C(=C/c2ccccc2Cl)SC1=S)N1CCOCC1 | 78.1% | 27% | 76.3% | 94.3% | 77.4% | 106% | 107% | 91.7% | 94.3% | 85.3% |
| CN(C)c1nc(NCCNS(=O)(=O)c2ccc(C3=Nc4c(N)nc(N)nc4NC(c4ccc(Cl)cc4)C3)cc2)nc(Nc2ccc(F)cc2)n1 (stereo not given) | 64% | 11.8% | 14.6% | 11.2% | 20.1% | 43.7% | 48.5% | -51.1% (active) | 42.6% | 11.6% |
| COc1cc2oc(-c3cccc(C(=O)Nc4ccc(Cl)cc4)c3)cc(=O)c2c(OCCNC(=O)[C@H](CO)NC(=O)OC(C)(C)C)c1OC | 32.2% | 11.3% | 20% | 2.74% (active) | -25.7% (active) | 41.4% | -16.4% (active) | -54.2% (active) | -41.7% (active) | -7.57% (active) |
| C=C1CCC2C3(C)COC(c4cccs4)OC3CCC2(C)C1CC(Sc1ccccc1)C1=CCOC1=O (stereo not given) | 94.4% | 40.7% | 103% | 89.3% | 107% | 96.6% | 92.5% | 95% | 95.6% | 83.3% |
| COc1ccc(NC(=O)[C@H](C)N)cc1C(=O)Nc1cccc(C2CC(=O)c3c(cc(OC)c(OC)c3OC)O2)c1 (stereo not given in full) | 86.6% | 75.8% | 105% | 87.3% | 92.8% | 81.5% | 119% | 89.3% | 107% | 110% |
| C=C1CCC2C3(C)COC(c4ccco4)OC3CCC2(C)C1CC(Sc1ccccc1)C1=CCOC1=O (stereo not given) | 78.4% | 18.5% | 94.9% | 78.5% | 96.5% | 91.5% | 76.1% | 48.3% | 54.1% | 61.6% |
| Cc1ccc(NCC(=O)Cn2cc(COc3ccc(C=Nc4cnc5ccccc5c4)cc3)nn2)cc1 | 119% | 102% | 102% | 107% | 125% | 123% | 107% | 104% | 105% | 105% |
| Cc1ccc(S(=O)(=O)c2nc(S(=O)(=O)c3ccc(C)cc3)c(N3CCC(O)CC3)s2)cc1 | 70% | 29% | 92.2% | 71.8% | 33.6% | 70.3% | 96.6% | 73.7% | 81.6% | 71.2% |
| O=C1CCCc2cc(OCC(=O)N3CCCCC3)ccc2N1 | 122% | 106% | 102% | 105% | 110% | 108% | 99% | 101% | 111% | 116% |
| CCOC(=O)C1=C(N)N(c2ccccc2)C2=C(C(=O)CC(C)(C)C2)C1c1ccc(N2CCOCC2)cc1 (stereo not given) | 111% | 96.9% | 112% | 104% | 91.2% | 97.4% | 98.9% | 93% | 109% | 101% |
